# Reference: PubChem BioAssay AID777 (Sanford-Burnham Center for Chemical Genomics, 2007)
# In all, about 96,000 compounds went through this assay and about 19,000 (20%) were called active.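 How the source made its calls: active means blocking of liver enzyme CYP2C9 beyond about 50% at 5 µM (limit read from the data); inactive means the rest.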 The list is a sample of the results.
# Molecular target: Cytochrome P450 2C9 (Homo sapiens) (UniProt P11712)
# Experiment: blockers of cytochrome P450 2C9 activity – biochemical, luminescence, ADME assay, primary screen (AID 777)
# Conditions: CYP2C9 Supersomes, luciferin-H conversion, at 5 µM, active compounds read high
# Sequence of Cytochrome P450 2C9 (Homo sapiens) (P11712 whole entry, looked up): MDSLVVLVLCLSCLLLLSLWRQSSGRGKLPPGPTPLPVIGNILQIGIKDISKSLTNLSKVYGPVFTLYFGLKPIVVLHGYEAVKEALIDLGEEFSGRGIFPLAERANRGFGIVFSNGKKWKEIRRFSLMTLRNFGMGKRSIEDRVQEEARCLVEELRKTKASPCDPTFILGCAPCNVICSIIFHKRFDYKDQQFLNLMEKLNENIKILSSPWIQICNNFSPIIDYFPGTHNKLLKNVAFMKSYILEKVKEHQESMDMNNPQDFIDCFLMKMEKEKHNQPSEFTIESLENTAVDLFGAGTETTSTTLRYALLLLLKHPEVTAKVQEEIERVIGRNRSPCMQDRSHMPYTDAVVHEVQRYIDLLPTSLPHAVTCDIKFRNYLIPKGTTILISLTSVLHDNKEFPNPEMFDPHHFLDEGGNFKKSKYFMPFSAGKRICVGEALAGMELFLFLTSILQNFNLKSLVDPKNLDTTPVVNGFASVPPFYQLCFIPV
row,SMILES,inhibition
1,COc1ccc2c(c1OC)C(=O)c1ccccc1C2=O,21.6% (inactive)
2,CCc1nnc(NC(=O)CCC(=O)O)s1,-9.1% (inactive)
3,COc1cc(NS(=O)(=O)c2ccc(N/C=C(\C=O)c3nc4cc(Cl)ccc4o3)cc2)nc(OC)n1,39.2% (inactive)
4,CCC(C)Sc1nc2c(c(=O)[nH]c(=O)n2C)n1CC(O)COc1cccc2ccccc12 (stereo unspecified),24% (inactive)
5,Cc1cc(C)cc(OCc2nnc(SCC(=O)Nc3ccccc3)o2)c1,-3% (inactive)
6,CN(C)C(CNC(=O)CCCOc1ccccc1)c1ccco1 (stereo unspecified),51.7% (active)
7,OC1CN=C2Sc3ccccc3N2C1 (stereo unspecified),-6.8% (inactive)
8,CC1CCCCC1NC(=O)C1CCCN1S(=O)(=O)c1cccc2nsnc12 (stereo unspecified),21.2% (inactive)
9,COCc1cc(=O)[nH]c2cc(NC(=O)C(F)(F)F)c(C)cc12,13.9% (inactive)
10,CCOC(=O)c1sc(C)c2c1NC(C)(c1cccc3ccccc13)NC2=O (stereo unspecified),100% (active)
11,Cc1ccc(Oc2nc3ccccc3n3c(C)nnc23)cc1,13.5% (inactive)
12,CCOc1ccccc1C1C(C(=O)OC)=CN(C)C=C1C(=O)OC,39.1% (inactive)
13,CS(=O)(=O)N1CCN(C(=O)c2cc3ccccc3oc2=O)CC1,-3.6% (inactive)
14,CN1CCN(S(=O)(=O)c2ccc(NC(=O)c3ccco3)cc2)CC1,-13.5% (inactive)
15,COc1cc(C(=O)N(Cc2ccc(N(C)C)cc2)C2CCS(=O)(=O)C2)cc(OC)c1OC (stereo unspecified),5.2% (inactive)
16,Cc1noc(NS(=O)(=O)c2ccc(NC(=O)C34CCC(CC3)C4)cc2)c1C,0.8% (inactive)
17,O=C(CSC1=Nc2ccccc2C2=NC(CC(=O)NCc3ccco3)C(=O)N12)NCc1ccco1 (stereo unspecified),65.1% (active)
18,O=C(Oc1ccc([N+](=O)[O-])cc1)c1ccc2ccccc2n1,-28.9% (inactive)
19,C=C(C)C(=O)Nc1cccc(C(C)=O)c1,1.4% (inactive)
20,O=C(COC(=O)C12CC3CC(CC(C3)C1)C2)NCc1ccco1,35.4% (inactive)
21,O=C1/C(=C/c2cccs2)CCc2ccccc21,72.8% (active)
22,O=C(Nc1ccc(-n2ccnc2P(=O)(O)c2ccccc2)cc1)c1ccccc1Br,95.5% (active)

row,SMILES,inhibition
1,C=CCN1C(=O)C(Cc2cccc(Cl)c2)S/C1=N/N=C/c1ccco1 (stereo unspecified),-2.7% (inactive)
2,Cc1cccc(NC(=S)Nc2ccc(Br)cc2)c1,2.2% (inactive)
3,Cc1nc(SCC(=O)N2CC(=O)Nc3ccccc32)c2c(C)c(C)sc2n1,55.2% (active)
4,O=C(Cc1ccccc1)N/N=C/c1ccc(Cl)cc1Cl,23.1% (inactive)
5,Cc1ccc(C)c(N2C(=O)CS/C2=N\NC(=O)c2ccccc2Cl)c1,77.7% (active)
6,O=C(Nc1ccccc1)c1cccnc1Nc1ccccc1,1.5% (inactive)
7,O=c1[nH]c(-c2ccccc2)c(-c2ccccc2)[nH]1,17.9% (inactive)
8,COc1ccc(NC(=O)Cn2c(=O)n(Cc3ccco3)c(=O)c3ccccc32)cc1,17.1% (inactive)
9,COc1cccc(C(=O)Nc2ccc(NC(=O)c3ccco3)cn2)c1,23.4% (inactive)
10,CCC(=O)Nc1ccc(C(=O)Nc2cccc(OC)c2)cc1,-13.5% (inactive)
11,O=c1cc(CN2CCN(c3cccc(Cl)c3)CC2)c2cc3c(cc2o1)CCCC3,58.6% (active)
12,O=C(O)C1CCCN1S(=O)(=O)c1ccc2c(c1)CCC2 (stereo unspecified),-48.8% (inactive)
13,CC(C)NC(=O)c1ccccc1S(=O)c1ccccc1C#N (stereo unspecified),-1.3% (inactive)
14,CCN(CC)CCn1c2ccc(Cl)cc2c2nc(C)sc21,46.4% (inactive)
15,CC(C)(O)C#Cc1ccc(C(=O)N2CCC(C(N)=O)(N3CCCCC3)CC2)cc1,27.6% (inactive)
16,O=C(NC12CC3CC(CC(C3)C1)C2)N1CCCC(CO)C1 (stereo unspecified),12.4% (inactive)
17,Cc1ccccc1C(=O)Nc1cccc(-c2nnc(SCC(=O)O)n2C)c1,-11.4% (inactive)
18,CC1=CC(C)(C)N(C(=O)CSc2nnc(-c3ccccc3)o2)c2ccc(C)cc21,11.9% (inactive)
19,COc1ccc(CCNC(=O)CCn2c(=O)oc3ccccc32)cc1OC,8.1% (inactive)
20,Cc1ccc(NC(=O)c2cc(-c3ccc(C)o3)nc3ccccc23)nc1,3.2% (inactive)
21,COc1ccc(S(=O)(=O)Nc2c(C)n(C)n(-c3ccccc3)c2=O)cc1,-4.2% (inactive)
22,C=CCSC1=C(C#N)C(c2cc(Br)c(O)c(OC)c2)CC(=O)N1 (stereo unspecified),39.1% (inactive)

row,SMILES,inhibition
1,CN(CCCNC(=O)CN1C(=O)CC(C)(C)S(=O)(=O)c2ccccc21)C1CCCCC1,9.9% (inactive)
2,CCOC(=O)c1cc2sccc2n1Cc1ccc(C#N)cc1,96.7% (active)
3,C=CCN(c1ccc(C(N)=O)cc1)S(C)(=O)=O,-10.7% (inactive)
4,CCC(C)(C)c1ccc(Oc2ccc(NC(=O)COC(=O)C3=COCCO3)cc2)cc1,76.1% (active)
5,Cc1cc(C)c(S(=O)(=O)c2ccccc2)c(OC(=O)c2c(F)cccc2Cl)n1,32.9% (inactive)
6,COc1ccc(CCNC(=O)C2CCCN(Cc3nc(-c4cccc(Cl)c4)oc3C)C2)cc1OC (stereo unspecified),58.8% (active)
7,CNC(=O)c1ccc2nc(NC(C)=O)sc2c1,21.5% (inactive)
8,O=c1[nH][nH]c(C(F)(F)F)c1C=NCc1ccccc1Cl,55.5% (active)
9,CCOC(=O)c1sc(NC(=O)CCN2CCOCC2)c(C(=O)OCC)c1C,40.4% (inactive)
10,CCCOC(=O)c1[nH]c2c(c1C)C(=O)CC(c1cccs1)C2 (stereo unspecified),72.3% (active)
11,O=C(CSc1nnc(-c2c[nH]c3ccccc23)o1)c1ccccc1,18.1% (inactive)
12,O=C(Nc1cc2ccccc2oc1=O)C1CCCCC1,3.6% (inactive)
13,CC(NC(=O)c1cc(-c2ccccc2)on1)c1ccccc1 (stereo unspecified),-23.7% (inactive)
14,COc1ccccc1C(=O)Nc1ccc(NC(=O)c2ccco2)c(C)c1,-177% (inactive)
15,O=S(=O)(c1ccc(OCC(O)CN2CCN(c3ccccc3Cl)CC2)cc1)N1CCOCC1 (stereo unspecified),28.3% (inactive)
16,O=C(CSCc1cccs1)N1CCCC1,-22.8% (inactive)
17,COc1ccc(OC)c(C(=O)c2ccc(C(=O)O)cc2)c1,9.5% (inactive)
18,COc1ccc(-c2nc(SCC(=O)N3CCOCC3)n[nH]2)cc1,-9.6% (inactive)
19,O=C(Nc1ccc(Sc2ccc(Br)cc2)cc1)c1ccco1,3.3% (inactive)
20,Cc1cccn2c(=O)c3cc(C(=O)N4COCC4(C)C)n(C)c3nc12,-0.4% (inactive)
21,CC1CCc2c(c3ccccc3[nH]c2=O)O1 (stereo unspecified),35% (inactive)
22,COC(=O)c1[nH]c2ccc(Br)cc2c1NC(=O)Oc1ccccc1,4.5% (inactive)
